# Assay results from article PMC11024108.
# Legend:
# Septin-10 = Septin-10 (UniProt Q9P0V9); assay: cross-link between two proteins; cross-linking mass spectrometry
# Septin-2 = Septin-2 (UniProt Q15019); assay: as above
# Septin-8 = Septin-8 (UniProt Q8CHH9); assay: as above
# [1] = biological target: Small ribosomal subunit protein mS40 (UniProt Q9Y676); assay: as above
# [2] = biological target: Sodium/potassium-transporting ATPase subunit alpha-1 (UniProt Q8VDN2); assay: as above
# [3] = biological target: Sodium/potassium-transporting ATPase subunit alpha-2 (UniProt Q6PIE5); assay: as above
# [4] = biological target: Spectrin alpha chain, non-erythrocytic 1 (UniProt P16546); assay: as above
# [5] = biological target: Splicing factor 3B subunit 2 (UniProt Q13435); assay: as above
# [6] = biological target: Ras-related protein Rab-5C (UniProt P51148); assay: cross-linking mass spectrometry
# [7] = biological target: T-complex protein 1 subunit gamma (UniProt P49368); assay: cross-linking mass spectrometry
# [8] = biological target: tRNA-splicing ligase complex subunit RTRAF (UniProt Q9Y224); assay: cross-linking mass spectrometry
# [9] = biological target: Succinate--CoA ligase [ADP-forming] subunit beta, mitochondrial (UniProt Q9P2R7); assay: cross-link between two proteins; cross-linking mass spectrometry
# Synapsin-2 = Synapsin-2 (UniProt Q64332); assay: as above
# [10] = biological target: Vesicle-associated membrane protein 1 (UniProt Q62442); assay: as above
# Synapsin-3 = Synapsin-3 (UniProt Q8JZP2); assay: as above
# [11] = biological target: Synaptic vesicle glycoprotein 2A (UniProt Q9JIS5); assay: as above
# Synaptopodin = Synaptopodin (UniProt Q8CC35); assay: as above
# Synaptotagmin-2 = Synaptotagmin-2 (UniProt P46097); assay: as above
# [12] = biological target: T-complex protein 1 subunit beta (UniProt P80314); assay: as above
# [13] = biological target: T-complex protein 1 subunit delta (UniProt P80315); assay: as above
# [14] = biological target: T-complex protein 1 subunit epsilon (UniProt P80316); assay: as above
# [15] = biological target: T-complex protein 1 subunit theta (UniProt P42932); assay: as above
# [16] = biological target: T-complex protein 1 subunit gamma (UniProt P80318); assay: as above
# [17] = biological target: T-complex protein 1 subunit zeta (UniProt P80317); assay: as above
# Talin-2 = Talin-2 (UniProt Q71LX4); assay: as above
# [18] = biological target: Thioredoxin domain-containing protein 5 (UniProt Q8NBS9); assay: as above
# [19] = biological target: Transcriptional activator protein Pur-alpha (UniProt P42669); assay: as above
# [20] = biological target: Translation machinery-associated protein 7 (UniProt Q9Y2S6); assay: as above
# [21] = biological target: Transmembrane emp24 domain-containing protein 5 (UniProt Q9Y3A6); assay: as above
# [22] = biological target: Trifunctional enzyme subunit alpha, mitochondrial (UniProt P40939); assay: as above
# Tubulin alpha-1A chain = Tubulin alpha-1A chain (UniProt P68369); assay: as above
# [23] = biological target: UDP-glucose:glycoprotein glucosyltransferase 1 (UniProt Q9NYU2); assay: as above
# [24] = biological target: Ubiquitin-like protein NEDD8 (UniProt Q15843); assay: as above
# [25] = biological target: V-type proton ATPase subunit C 1 (UniProt Q9Z1G3); assay: as above
# [26] = biological target: V-type proton ATPase subunit F (UniProt Q9D1K2); assay: as above
# [27] = biological target: V-type proton ATPase subunit D (UniProt P57746); assay: as above
# [28] = biological target: V-type proton ATPase subunit E 1 (UniProt P50518); assay: as above
# [29] = biological target: V-type proton ATPase subunit G 1 (UniProt Q9CR51); assay: as above
# [30] = biological target: V-type proton ATPase subunit G 2 (UniProt Q9WTT4); assay: as above
# [31] = biological target: V-type proton ATPase subunit H (UniProt Q8BVE3); assay: as above
# [32] = biological target: Vesicle transport through interaction with t-SNAREs homolog 1B (UniProt Q9UEU0); assay: as above
# [33] = biological target: Vesicle-associated membrane protein-associated protein A (UniProt Q9WV55); assay: as above
# Vimentin = Vimentin (UniProt P08670); assay: as above
# [34] = biological target: tRNA-splicing ligase complex subunit RTRAF (UniProt Q9CQE8); assay: as above
# [35] = biological target: Cytochrome c oxidase assembly factor 7 (UniProt Q96BR5); assay: mass-spectrometry hit list; affinity purification or IP with mass spectrometry; cross-linking mass spectrometry
# Sequence of T-complex protein 1 subunit delta (P80315 whole entry, stated change not applied, one chain of several): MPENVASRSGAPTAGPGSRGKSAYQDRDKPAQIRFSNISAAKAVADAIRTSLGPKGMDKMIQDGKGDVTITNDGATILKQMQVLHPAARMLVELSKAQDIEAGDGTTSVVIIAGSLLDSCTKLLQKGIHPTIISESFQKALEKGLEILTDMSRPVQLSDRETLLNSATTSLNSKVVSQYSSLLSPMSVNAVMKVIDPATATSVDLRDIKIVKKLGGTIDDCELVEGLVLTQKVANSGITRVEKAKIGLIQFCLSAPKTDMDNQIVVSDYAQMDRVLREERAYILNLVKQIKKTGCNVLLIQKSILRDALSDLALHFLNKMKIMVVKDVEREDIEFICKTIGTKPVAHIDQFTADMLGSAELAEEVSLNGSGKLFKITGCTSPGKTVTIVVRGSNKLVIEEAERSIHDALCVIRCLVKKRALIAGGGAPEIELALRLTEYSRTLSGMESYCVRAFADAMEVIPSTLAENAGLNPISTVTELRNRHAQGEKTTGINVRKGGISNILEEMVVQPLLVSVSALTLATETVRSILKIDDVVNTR
# Sequence of T-complex protein 1 subunit epsilon (P80316 whole entry, one chain of several): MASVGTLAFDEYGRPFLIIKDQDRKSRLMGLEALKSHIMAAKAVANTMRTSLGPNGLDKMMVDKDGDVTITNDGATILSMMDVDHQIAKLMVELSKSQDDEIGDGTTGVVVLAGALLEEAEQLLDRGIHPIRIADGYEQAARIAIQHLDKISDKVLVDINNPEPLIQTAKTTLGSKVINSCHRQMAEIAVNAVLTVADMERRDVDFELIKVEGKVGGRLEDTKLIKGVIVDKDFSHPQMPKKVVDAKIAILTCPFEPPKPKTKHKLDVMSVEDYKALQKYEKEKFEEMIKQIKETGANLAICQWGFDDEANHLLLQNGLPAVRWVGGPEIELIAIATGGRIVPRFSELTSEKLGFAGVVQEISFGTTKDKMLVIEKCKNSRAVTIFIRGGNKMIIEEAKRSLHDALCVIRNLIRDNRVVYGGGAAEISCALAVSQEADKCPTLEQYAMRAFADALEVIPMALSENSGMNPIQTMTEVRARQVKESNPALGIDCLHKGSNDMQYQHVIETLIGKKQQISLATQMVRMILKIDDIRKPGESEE
# Sequence of T-complex protein 1 subunit alpha, P11983 (P11983 whole entry, one chain of several): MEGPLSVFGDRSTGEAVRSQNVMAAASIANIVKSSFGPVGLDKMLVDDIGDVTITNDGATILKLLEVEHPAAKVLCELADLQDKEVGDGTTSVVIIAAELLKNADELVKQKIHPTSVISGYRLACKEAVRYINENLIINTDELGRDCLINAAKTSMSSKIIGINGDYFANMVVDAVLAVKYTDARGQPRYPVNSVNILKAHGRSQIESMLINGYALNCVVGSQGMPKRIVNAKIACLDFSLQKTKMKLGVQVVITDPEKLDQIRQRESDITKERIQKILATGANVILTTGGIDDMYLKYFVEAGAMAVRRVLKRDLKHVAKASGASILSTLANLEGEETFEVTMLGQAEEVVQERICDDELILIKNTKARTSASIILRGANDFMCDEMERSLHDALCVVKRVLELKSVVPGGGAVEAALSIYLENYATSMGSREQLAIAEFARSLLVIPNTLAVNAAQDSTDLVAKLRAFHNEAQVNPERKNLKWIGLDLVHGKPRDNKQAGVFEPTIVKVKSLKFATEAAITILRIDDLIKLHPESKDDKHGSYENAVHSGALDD
# Sequence of V-type proton ATPase subunit D, P57746 (P57746 whole entry): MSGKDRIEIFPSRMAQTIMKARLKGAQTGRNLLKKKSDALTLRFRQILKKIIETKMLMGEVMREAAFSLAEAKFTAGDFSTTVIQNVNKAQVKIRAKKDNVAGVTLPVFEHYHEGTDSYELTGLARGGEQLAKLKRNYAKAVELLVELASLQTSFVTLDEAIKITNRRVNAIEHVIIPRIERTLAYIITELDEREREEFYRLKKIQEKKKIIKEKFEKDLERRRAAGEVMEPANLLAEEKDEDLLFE
# Sequence of Ras-related protein Rab-5C (P51148 whole entry): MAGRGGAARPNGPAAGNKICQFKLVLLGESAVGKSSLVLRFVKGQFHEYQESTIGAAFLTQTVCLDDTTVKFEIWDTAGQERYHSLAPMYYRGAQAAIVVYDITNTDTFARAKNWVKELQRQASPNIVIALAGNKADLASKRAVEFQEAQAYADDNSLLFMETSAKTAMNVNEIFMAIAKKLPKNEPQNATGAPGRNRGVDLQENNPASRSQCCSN
# Sequence of Translation machinery-associated protein 7 (Q9Y2S6 whole entry, the tested form may be a part): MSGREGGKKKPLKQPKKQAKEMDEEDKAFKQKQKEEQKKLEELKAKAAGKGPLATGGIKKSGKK
# Sequence of V-type proton ATPase subunit C 1 (Q9Z1G3 whole entry): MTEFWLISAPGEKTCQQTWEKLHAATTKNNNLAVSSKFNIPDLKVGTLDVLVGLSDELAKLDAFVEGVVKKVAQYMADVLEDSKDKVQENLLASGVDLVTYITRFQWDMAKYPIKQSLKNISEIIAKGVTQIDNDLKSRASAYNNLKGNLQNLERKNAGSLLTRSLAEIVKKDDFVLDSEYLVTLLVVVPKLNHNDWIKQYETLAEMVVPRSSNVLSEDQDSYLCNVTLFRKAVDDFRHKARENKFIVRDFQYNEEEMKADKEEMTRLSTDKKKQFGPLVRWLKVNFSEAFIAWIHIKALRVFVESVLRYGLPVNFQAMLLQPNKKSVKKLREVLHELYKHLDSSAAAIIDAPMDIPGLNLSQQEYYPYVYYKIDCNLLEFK
# Sequence of Septin-8 (Q8CHH9 whole entry): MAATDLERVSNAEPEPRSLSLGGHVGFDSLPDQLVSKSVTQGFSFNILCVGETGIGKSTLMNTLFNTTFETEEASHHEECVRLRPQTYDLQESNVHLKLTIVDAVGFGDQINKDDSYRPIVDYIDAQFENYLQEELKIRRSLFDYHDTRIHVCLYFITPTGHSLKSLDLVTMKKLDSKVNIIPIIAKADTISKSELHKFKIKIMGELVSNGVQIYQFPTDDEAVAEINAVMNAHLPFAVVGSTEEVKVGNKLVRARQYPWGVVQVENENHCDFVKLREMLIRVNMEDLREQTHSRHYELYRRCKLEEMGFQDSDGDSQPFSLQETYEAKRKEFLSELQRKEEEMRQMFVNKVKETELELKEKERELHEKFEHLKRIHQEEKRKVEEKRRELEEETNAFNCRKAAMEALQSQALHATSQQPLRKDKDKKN
# Sequence of Succinate--CoA ligase [ADP-forming] subunit beta, mitochondrial (Q9P2R7 whole entry): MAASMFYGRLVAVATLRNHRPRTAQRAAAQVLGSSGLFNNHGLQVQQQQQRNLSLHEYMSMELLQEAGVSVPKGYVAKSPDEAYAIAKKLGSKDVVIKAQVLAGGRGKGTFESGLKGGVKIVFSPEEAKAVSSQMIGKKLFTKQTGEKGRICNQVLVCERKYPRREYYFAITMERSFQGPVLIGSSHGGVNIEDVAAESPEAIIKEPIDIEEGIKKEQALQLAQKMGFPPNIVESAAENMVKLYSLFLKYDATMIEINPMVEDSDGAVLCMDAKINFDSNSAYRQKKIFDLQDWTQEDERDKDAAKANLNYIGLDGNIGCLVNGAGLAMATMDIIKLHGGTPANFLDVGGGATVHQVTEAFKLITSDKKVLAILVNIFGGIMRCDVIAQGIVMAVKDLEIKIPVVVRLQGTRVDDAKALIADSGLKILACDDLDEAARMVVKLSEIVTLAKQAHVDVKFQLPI
# Sequence of Synapsin-3 (Q8JZP2 whole entry): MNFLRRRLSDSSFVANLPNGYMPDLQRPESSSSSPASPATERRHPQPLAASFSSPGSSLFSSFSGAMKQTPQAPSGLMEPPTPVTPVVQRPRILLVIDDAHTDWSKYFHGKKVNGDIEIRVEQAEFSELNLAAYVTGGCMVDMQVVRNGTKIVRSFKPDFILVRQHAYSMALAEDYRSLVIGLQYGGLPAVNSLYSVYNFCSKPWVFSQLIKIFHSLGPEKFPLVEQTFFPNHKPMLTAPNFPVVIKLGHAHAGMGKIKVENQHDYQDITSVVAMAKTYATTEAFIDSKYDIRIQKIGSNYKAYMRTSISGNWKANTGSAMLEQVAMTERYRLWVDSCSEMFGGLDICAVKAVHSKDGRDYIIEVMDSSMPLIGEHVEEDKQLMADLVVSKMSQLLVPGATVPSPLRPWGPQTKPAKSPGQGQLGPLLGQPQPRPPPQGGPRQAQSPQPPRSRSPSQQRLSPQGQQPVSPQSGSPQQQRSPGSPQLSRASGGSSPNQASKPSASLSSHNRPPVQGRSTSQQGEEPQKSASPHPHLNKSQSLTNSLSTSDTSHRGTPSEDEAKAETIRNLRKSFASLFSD
# Sequence of Tubulin alpha-1A chain (P68369 whole entry): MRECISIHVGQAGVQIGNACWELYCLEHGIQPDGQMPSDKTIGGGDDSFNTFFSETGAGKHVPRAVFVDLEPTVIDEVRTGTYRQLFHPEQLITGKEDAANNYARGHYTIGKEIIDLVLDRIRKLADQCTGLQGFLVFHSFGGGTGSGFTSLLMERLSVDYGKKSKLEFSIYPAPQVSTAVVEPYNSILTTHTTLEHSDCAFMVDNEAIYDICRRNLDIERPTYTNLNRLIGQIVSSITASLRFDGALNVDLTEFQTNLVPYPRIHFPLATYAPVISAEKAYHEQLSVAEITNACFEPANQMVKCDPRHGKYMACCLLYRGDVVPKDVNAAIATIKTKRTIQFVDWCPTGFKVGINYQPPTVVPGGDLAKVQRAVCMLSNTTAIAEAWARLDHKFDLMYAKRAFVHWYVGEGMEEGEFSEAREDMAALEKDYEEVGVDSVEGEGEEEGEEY
# Sequence of V-type proton ATPase subunit E 1 (P50518 whole entry): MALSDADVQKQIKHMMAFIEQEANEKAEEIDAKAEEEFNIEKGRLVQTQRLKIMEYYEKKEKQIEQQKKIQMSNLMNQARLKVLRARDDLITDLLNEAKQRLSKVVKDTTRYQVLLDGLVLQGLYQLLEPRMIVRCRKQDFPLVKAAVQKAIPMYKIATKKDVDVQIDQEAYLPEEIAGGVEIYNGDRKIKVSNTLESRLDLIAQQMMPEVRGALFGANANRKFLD
# Sequence of V-type proton ATPase subunit G 2 (Q9WTT4 whole entry): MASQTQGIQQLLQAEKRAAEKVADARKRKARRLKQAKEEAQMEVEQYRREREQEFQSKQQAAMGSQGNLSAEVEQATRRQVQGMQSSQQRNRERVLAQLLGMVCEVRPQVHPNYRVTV
substance,measurement,setting,value
"Septin-2, Q15019",listed as a hit,Septin-10,yes
"Septin-6, Q14141",listed as a hit,Septin-2,yes
"Septin-11, Q8C1B7",listed as a hit,Septin-8,yes
"Haloacid dehalogenase-like hydrolase domain-containing protein 3, Q9BSH5",listed as a hit,[1],yes
"FXYD domain-containing ion transport regulator 7, P59648",listed as a hit,[2],yes
"Excitatory amino acid transporter 1, P56564",listed as a hit,[3],yes
"Spectrin beta chain, erythrocytic, P15508",listed as a hit,[4],yes
"U2 small nuclear ribonucleoprotein B'', P08579",listed as a hit,[5],yes
"Ras-related protein Rab-5A, P20339",listed as a hit,[6],yes
"Programmed cell death protein 5, O14737",listed as a hit,[7],yes
"ATP-dependent RNA helicase DDX1, Q92499",listed as a hit,[8],yes
"Succinate--CoA ligase [ADP/GDP-forming] subunit alpha, mitochondrial, P53597",listed as a hit,[9],yes
"Synapsin-1, O88935",listed as a hit,Synapsin-2,yes
same,listed as a hit,[10],yes
"Synapsin-2, Q64332",listed as a hit,Synapsin-3,yes
"Synaptophysin, Q62277",listed as a hit,[11],yes
"Alpha-actinin-1, Q7TPR4",listed as a hit,Synaptopodin,yes
"Synaptotagmin-1, P46096",listed as a hit,Synaptotagmin-2,yes
"T-complex protein 1 subunit eta, P80313",listed as a hit,[12],yes
"T-complex protein 1 subunit beta, P80314",listed as a hit,[13],yes
same,listed as a hit,[14],yes
"T-complex protein 1 subunit alpha, P11983",listed as a hit,[13],yes
same,listed as a hit,[15],yes
"T-complex protein 1 subunit delta, P80315",listed as a hit,[14],yes
"T-complex protein 1 subunit zeta, P80317",listed as a hit,[16],yes
"T-complex protein 1 subunit theta, P42932",listed as a hit,[17],yes
"Talin-1, P26039",listed as a hit,Talin-2,yes
"Peroxiredoxin-4, Q13162",listed as a hit,[18],yes
"Transcriptional regulator protein Pur-beta, O35295",listed as a hit,[19],yes
"Nuclease EXOG, mitochondrial, Q9Y2C4",listed as a hit,[20],yes
"Transmembrane emp24 domain-containing protein 9, Q9BVK6",listed as a hit,[21],yes
"ADP/ATP translocase 3, P12236",listed as a hit,[22],yes
"Tubulin alpha-4A chain, P68368",listed as a hit,Tubulin alpha-1A chain,yes
"Selenoprotein F, O60613",listed as a hit,[23],yes
"Cullin-2, Q13617",listed as a hit,[24],yes
"V-type proton ATPase subunit D, P57746",listed as a hit,[25],yes
same,listed as a hit,[26],yes
"V-type proton ATPase catalytic subunit A, P50516",listed as a hit,[27],yes
same,listed as a hit,[28],yes
"V-type proton ATPase subunit E 1, P50518",listed as a hit,[29],yes
same,listed as a hit,[30],yes
"V-type proton ATPase subunit B, brain isoform, P62814",listed as a hit,[31],yes
"Vesicle-associated membrane protein 7, P51809",listed as a hit,[32],yes
"Vesicle-associated membrane protein-associated protein B, Q9QY76",listed as a hit,[33],yes
"Neurofilament medium polypeptide, P07197",listed as a hit,Vimentin,yes
"RNA-splicing ligase RTCB, Q99LF4",listed as a hit,[34],yes
"MICOS complex subunit MIC60, Q16891",listed as a hit,[35],yes
